# Laboratory results published in PubChem BioAssay (NCI).
# About 83,000 compounds went through this panel and 20% of them were active in at least one assay; those are over-represented in the sample as a whole.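 Negative percent growth values reflect cell death: -40 means 40% of the cells present at the start died, and -100 means all died.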 Unmarked numbers belong to inactive results. The source made the active and inactive calls. Rule for the calls: active = growth percent below 10; inactive = the rest.
# Test system: 786-0 renal
# Assay: NCI-60 one-dose screen, 48 h (100 = growth as untreated, 0 = no growth, -100 = all killed)
# Conditions: 10 µM unless noted
row,SMILES,growth
1,CC[C@H](C)[C@H](N)C(=O)O,112%
2,COc1ccc2c(c1)sc1nc(-c3ccccc3)c(-c3cccc4ccccc34)n12,51.7%
3,Cc1ccc(C)c(NC(=O)c2sc3c(=O)[nH]cnc3c2C)c1,89.9%
4,Cc1ccncc1NC=O,103%
5,COc1ccc(/C(C)=N/NC(=O)CSc2nc3ccccc3c(=O)n2CCc2ccc(S(N)(=O)=O)cc2)cc1,-68.1% (active)
6,COC(=O)OC1C(O[C@H]2C[C@H]3[C@@H]4CC=C5C[C@@H](O)CC[C@]5(C)[C@H]4CC[C@]3(C)[C@H]2[C@H](C)C(=O)CCC(C)C)OCC(O)C1OC1OCC(O)C(O)C1OC(=O)c1ccc(OC)cc1 (stereo partly drawn),-25% (active)
7,O=C1CCCN1C1CCN2CCCc3cccc1c32 (stereo not drawn),101%
8,CC1OC(n2c3ccccc3c3c4c(c5c6ccccc6[nH]c5c32)C(=O)N(CCN[C@H]2CCC[C@@H]2N)C4=O)CC(O)C1O (stereo partly drawn),50.2%
9,COc1ccc2[nH]cc(C3(c4c[nH]c5ccc(OC)cc45)C(=O)Nc4ccc(F)cc43)c2c1,82.6%
10,c1cc2c(cc1-c1cnc3nonc3n1)OCO2,109%
11,Nc1c(C(=O)Nc2cccc(Cl)c2)sc2nc3c(cc12)C(=O)CCC3,47.7%
12,O=C(Nc1ccc(Br)cc1)c1ccc(Cl)c(Cl)c1,73.1%
13,O=C(CSc1nc2c(n1Nc1ccccc1)-c1ccccc1SC2)Nc1nccs1,96.8%
14,COc1ccc(-c2nc3c(c(-c4ccc(Cl)cc4)nn3-c3ccccc3)c(-c3ccc(O)cc3)c2C#N)cc1,9.2% (active)
15,c1csc(-c2cnc3nonc3n2)c1,101%
16,CC1(C)CC(=O)c2cc3c(N)c(C(=O)Nc4ccc(Cl)cc4)sc3nc2C1,98.7%
17,CN1C(=O)C(C(=O)/C=C/c2ccccc2C(=O)O)C(=O)N(C)C1=O,94.7%
18,CC(NC(=O)c1ccccc1)C(=O)Nc1ccccc1 (stereo not drawn),105%
19,CN1CCC2(CC1)N=C(SCC(=O)Nc1cnc3ccccc3c1)C(c1ccc(Br)cc1)=N2,-81.7% (active)
20,CSc1nc(N)c2[nH]c(-c3cc4ccccc4[nH]c3=O)nc2n1,72.1%

row,SMILES,growth
1,C=CC(=O)N1CN(C(=O)C=C)CN(C(=O)C=C)C1,95.7%
2,CC(C)(C)[Si](C)(C)OC1[C@@H](O[Si](C)(C)C(C)(C)C)[C@@H](CNC(=O)NC(=O)NC(=O)CCl)O[C@H]1n1cnc2c(NC(=O)Nc3ccccc3)ncnc21 (stereo partly drawn),26.6%
3,CCCCCCCC/C=C/CCCCCCCC1=NC(C)(C)CN1c1ccccc1,81.8%
4,CCCCCCCCN(CCCCCCCC)C(=O)CCl,80.6%
5,COc1cc(OC)c(Cl)cc1N,111%
6,CNC(=O)c1c(NC(=O)c2ccc(C(C)C)cc2)sc2c1CCC(=O)C2,13%
7,COc1nccc2c(Sc3ccccc3)nc(N)nc12,88.9%
8,Nc1c(C(=O)Nc2ccccc2)sc2nc3c(cc12)C(=O)CCC3,36.2%
9,CCC(=O)NC1=C(Cl)C(=O)C(NC(=O)CC)=C(Cl)C1=O,105%
10,CCCCCCCCCCCCC1CCC(=O)O1 (stereo not drawn),85.9%
11,CCN1C(=O)N(CC)C2C1NC(=O)N2/N=C/C=C/c1ccccc1 (stereo not drawn),33%
12,CN(C)CCCN1c2ccccc2CCc2ccccc21,95.7%
13,CC(CN1CCN(CC(C)Nc2ccnc3cc(Cl)ccc23)CC1)Nc1ccnc2cc(Cl)ccc12 (stereo not drawn),-9.83% (active)
14,S=C(S)Oc1cccc2cccnc12,103%
15,CCn1c(Cc2ccccc2Nc2c(Cl)cccc2Cl)nnc1SCC(=O)Nc1cccc(OC)c1,89.8%
16,CCc1onc(-c2ccc(OC)cc2)c1-c1ccccc1OCCN(CC)CC,75.9%
17,COc1ccc(-c2cc(-c3ccc(OC)cc3)c3sc(=O)[nH]c3n2)cc1,79.3%
18,COc1ccc2nc3ccccc3c(NCc3ccc(C)cc3)c2c1,15.8%
19,CS(=O)(=O)c1ccc(C(=O)Nc2ccc(Cl)c(-c3ccccn3)c2)c(Cl)c1,-41.2% (active)

# Test system: COLO 205 colon
# Assay: as above
# Conditions: 10 µM unless noted
row,SMILES,growth
1,CC[C@H](C)[C@H](N)C(=O)O,103%
2,COc1ccc2c(c1)sc1nc(-c3ccccc3)c(-c3cccc4ccccc34)n12,6.28% (active)
3,Cc1ccc(C)c(NC(=O)c2sc3c(=O)[nH]cnc3c2C)c1,83.3%
4,Cc1ccncc1NC=O,110%
5,COc1ccc(/C(C)=N/NC(=O)CSc2nc3ccccc3c(=O)n2CCc2ccc(S(N)(=O)=O)cc2)cc1,33.5%
6,COC(=O)OC1C(O[C@H]2C[C@H]3[C@@H]4CC=C5C[C@@H](O)CC[C@]5(C)[C@H]4CC[C@]3(C)[C@H]2[C@H](C)C(=O)CCC(C)C)OCC(O)C1OC1OCC(O)C(O)C1OC(=O)c1ccc(OC)cc1 (stereo partly drawn),-52.4% (active)
7,O=C1CCCN1C1CCN2CCCc3cccc1c32 (stereo not drawn),110%
8,CC1OC(n2c3ccccc3c3c4c(c5c6ccccc6[nH]c5c32)C(=O)N(CCN[C@H]2CCC[C@@H]2N)C4=O)CC(O)C1O (stereo partly drawn),11.5%
9,COc1ccc2[nH]cc(C3(c4c[nH]c5ccc(OC)cc45)C(=O)Nc4ccc(F)cc43)c2c1,72.9%
10,c1cc2c(cc1-c1cnc3nonc3n1)OCO2,91.2%
11,Nc1c(C(=O)Nc2cccc(Cl)c2)sc2nc3c(cc12)C(=O)CCC3,10.2%
12,O=C(Nc1ccc(Br)cc1)c1ccc(Cl)c(Cl)c1,83.9%
13,O=C(CSc1nc2c(n1Nc1ccccc1)-c1ccccc1SC2)Nc1nccs1,121%
14,COc1ccc(-c2nc3c(c(-c4ccc(Cl)cc4)nn3-c3ccccc3)c(-c3ccc(O)cc3)c2C#N)cc1,57.8%
15,c1csc(-c2cnc3nonc3n2)c1,91.3%
16,CC1(C)CC(=O)c2cc3c(N)c(C(=O)Nc4ccc(Cl)cc4)sc3nc2C1,117%
17,CN1C(=O)C(C(=O)/C=C/c2ccccc2C(=O)O)C(=O)N(C)C1=O,114%
18,CC(NC(=O)c1ccccc1)C(=O)Nc1ccccc1 (stereo not drawn),106%
19,CN1CCC2(CC1)N=C(SCC(=O)Nc1cnc3ccccc3c1)C(c1ccc(Br)cc1)=N2,-76.2% (active)
20,CSc1nc(N)c2[nH]c(-c3cc4ccccc4[nH]c3=O)nc2n1,97.9%

row,SMILES,growth
1,C=CC(=O)N1CN(C(=O)C=C)CN(C(=O)C=C)C1,-44.4% (active)
2,CC(C)(C)[Si](C)(C)OC1[C@@H](O[Si](C)(C)C(C)(C)C)[C@@H](CNC(=O)NC(=O)NC(=O)CCl)O[C@H]1n1cnc2c(NC(=O)Nc3ccccc3)ncnc21 (stereo partly drawn),57.1%
3,CCCCCCCC/C=C/CCCCCCCC1=NC(C)(C)CN1c1ccccc1,97.8%
4,CCCCCCCCN(CCCCCCCC)C(=O)CCl,108%
5,COc1cc(OC)c(Cl)cc1N,115%
6,CNC(=O)c1c(NC(=O)c2ccc(C(C)C)cc2)sc2c1CCC(=O)C2,-70.3% (active)
7,COc1nccc2c(Sc3ccccc3)nc(N)nc12,117%
8,Nc1c(C(=O)Nc2ccccc2)sc2nc3c(cc12)C(=O)CCC3,-18.4% (active)
9,CCC(=O)NC1=C(Cl)C(=O)C(NC(=O)CC)=C(Cl)C1=O,-91.4% (active)
10,CCCCCCCCCCCCC1CCC(=O)O1 (stereo not drawn),97.9%
11,CCN1C(=O)N(CC)C2C1NC(=O)N2/N=C/C=C/c1ccccc1 (stereo not drawn),27.4%
12,CN(C)CCCN1c2ccccc2CCc2ccccc21,78%
13,CC(CN1CCN(CC(C)Nc2ccnc3cc(Cl)ccc23)CC1)Nc1ccnc2cc(Cl)ccc12 (stereo not drawn),-85% (active)
14,S=C(S)Oc1cccc2cccnc12,111%
15,CCn1c(Cc2ccccc2Nc2c(Cl)cccc2Cl)nnc1SCC(=O)Nc1cccc(OC)c1,96.4%
16,CCc1onc(-c2ccc(OC)cc2)c1-c1ccccc1OCCN(CC)CC,67%
17,COc1ccc(-c2cc(-c3ccc(OC)cc3)c3sc(=O)[nH]c3n2)cc1,107%
18,COc1ccc2nc3ccccc3c(NCc3ccc(C)cc3)c2c1,-40.6% (active)
19,CS(=O)(=O)c1ccc(C(=O)Nc2ccc(Cl)c(-c3ccccn3)c2)c(Cl)c1,6.45% (active)
